Test systems include SR leukemia; RPMI-8226 leukemia; OVCAR-5 ovarian; OVCAR-4 ovarian; SK-OV-3 ovarian; IGROV1 ovarian; OVCAR-3 ovarian; HS 578T breast; NCI/ADR-RES ovarian; OVCAR-8 ovarian.
Test in all cases: NCI-60 one-dose screen, 48 h (100 = growth as untreated, 0 = no growth, -100 = all killed)
Common to all, as to details: 10 µM unless noted

Values joined by “and” are separate entries in the source; they are usually repeats but may differ in a detail not shown here. Equal entries are not always repeated. The panel holds about 83,000 compounds, 20% with a hit somewhere; the sample as a whole holds those more often.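 Activity criterion: percent growth below 10, measured after cells in 96-well plates were exposed to a single compound concentration for 48 hours.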 Active and inactive are the calls of the source.

`Cc1nc2sc(C(=O)Nc3cccc(Cl)c3C)c(N)c2cc1C(O)c1ccccc1` (stereo not drawn): the growth in the test on SR leukemia is 7.23% (active); in the test on RPMI-8226 leukemia, 8.08% (active); in the test with OVCAR-5 ovarian, 37.5% (inactive); in the test on OVCAR-4 ovarian, 55.6% (inactive); in the test on SK-OV-3 ovarian, 32.9% (inactive); in the test on IGROV1 ovarian it was 21.8% (inactive). Further, the growth with OVCAR-3 ovarian was 4.1% (active); in the test with HS 578T breast it was 23.4% (inactive); in the test with NCI/ADR-RES ovarian, 3.99% (active).
Turning to `O=C(Nc1ncc(Cc2cccc(C(F)(F)F)c2)s1)c1ccc2c(c1)OCCO2`, the growth with SR leukemia is 6.85% (active); in the test on RPMI-8226 leukemia, 17.6% (inactive); in the test on OVCAR-5 ovarian it was 37.1% (inactive); in the test on OVCAR-4 ovarian, 37.1% (inactive); in the test with SK-OV-3 ovarian it was 35.3% (inactive); in the test with IGROV1 ovarian, 23.4% (inactive). In addition, the growth is -8.1% (active) with OVCAR-3 ovarian, 21.4% (inactive) in the test on HS 578T breast and 7.71% (active) in the test on NCI/ADR-RES ovarian.
For the compound `C=C(C)[C@@H]1CC[C@]2(C)[C@H](CC(=O)N[C@H]3[C@@H]4C[C@](C)(C(=O)OC)CC[C@]4(C)CC[C@]32C)[C@@]1(C)CCC#N`, the growth with SR leukemia is 41.8% (inactive); with RPMI-8226 leukemia, 48.3% (inactive); in the test on OVCAR-8 ovarian it was 78.7% (inactive); in the test with IGROV1 ovarian it was 95.2% (inactive); with OVCAR-3 ovarian it was 79.7% (inactive); in the test with HS 578T breast, 93.4% (inactive). The growth in the test with NCI/ADR-RES ovarian is 86.6% (inactive).
For `OCCN1CCN(CC/C=C2\c3ccccc3Sc3ccc(Cl)cc32)CC1`, the growth is -35.8% (active) and -38.4% (active) in the test on RPMI-8226 leukemia; 79.4% (inactive) and 86.4% (inactive) in the test on OVCAR-8 ovarian; 41.8% (inactive) and 63.4% (inactive) with OVCAR-5 ovarian; 71.9% (inactive) and 128% (inactive) in the test with OVCAR-4 ovarian; 77.8% (inactive) and 77.2% (inactive) with SK-OV-3 ovarian; 26.3% (inactive) with IGROV1 ovarian. Further, the growth in the test with OVCAR-3 ovarian is 42.4% (inactive) and 37.7% (inactive); in the test with HS 578T breast, 1.43% (active) and 32.3% (inactive); with NCI/ADR-RES ovarian it was 58.2% (inactive) and 76.6% (inactive).
With `O=C1CCCCN1CCCCC#Cc1cccc(C#Cc2cccnc2)c1`, the growth was -46.3% (active) in the test with SR leukemia; 49.7% (inactive) with RPMI-8226 leukemia; 101% (inactive) with OVCAR-5 ovarian; 93.8% (inactive) in the test with OVCAR-4 ovarian; 109% (inactive) in the test with SK-OV-3 ovarian; 79.4% (inactive) in the test with IGROV1 ovarian. For the same compound, the growth is 89.7% (inactive) in the test on OVCAR-3 ovarian, 88% (inactive) in the test with HS 578T breast and 72.7% (inactive) with NCI/ADR-RES ovarian.
For the compound `COc1cc(Cl)cc(-c2nn(C(=O)NS(=O)(=O)c3ccc(Cl)cc3)cc2-c2ccncc2)c1`, the growth with SR leukemia is 80.5% (inactive); in the test with RPMI-8226 leukemia, 77.2% (inactive); with OVCAR-5 ovarian, 87.4% (inactive); in the test with SK-OV-3 ovarian, 84.7% (inactive); in the test with IGROV1 ovarian, 82.6% (inactive); with OVCAR-3 ovarian, 98.3% (inactive). Further, the growth was 73.3% (inactive) with HS 578T breast and 84.1% (inactive) in the test on NCI/ADR-RES ovarian.
Turning to `CCC(=O)Oc1cc(Cl)c(Cl)cc1Cl`, the growth in the test with SR leukemia is 101% (inactive); in the test on RPMI-8226 leukemia, 102% (inactive); in the test on OVCAR-5 ovarian, 90.2% (inactive); in the test with OVCAR-4 ovarian, 101% (inactive); in the test with SK-OV-3 ovarian it was 107% (inactive); in the test on IGROV1 ovarian it was 108% (inactive). Further, the figures for the growth in the test on OVCAR-3 ovarian, with HS 578T breast and with NCI/ADR-RES ovarian were 113% (inactive), 97.4% (inactive) and 108% (inactive), respectively.
Regarding `CCN(c1cc(-c2ccc(CN3CCC(/C=C/S(=O)(=O)c4ccccc4)CC3)cc2)cc(C(=O)NCc2c(C)cc(C)[nH]c2=O)c1C)C1CCOCC1`, the growth in the test on SR leukemia was 17.9% (inactive); in the test on RPMI-8226 leukemia, 19.2% (inactive); with OVCAR-5 ovarian, 90.3% (inactive); with OVCAR-4 ovarian, 73% (inactive); in the test on SK-OV-3 ovarian, 86.2% (inactive); in the test with IGROV1 ovarian, 53.7% (inactive). Besides, the results for the growth with OVCAR-3 ovarian, in the test on HS 578T breast and with NCI/ADR-RES ovarian were 77.3% (inactive), 62.2% (inactive) and 73.7% (inactive), respectively.
Take `Clc1ccc(/C=N\N2CCCCCC2)cc1`: the growth was 93.8% (inactive) and 79.5% (inactive) in the test with SR leukemia; 107% (inactive) with RPMI-8226 leukemia; 91.9% (inactive) with OVCAR-4 ovarian; 110% (inactive) and 109% (inactive) in the test on SK-OV-3 ovarian; 103% (inactive) with IGROV1 ovarian; 101% (inactive) and 116% (inactive) in the test with OVCAR-3 ovarian. The growth in the test on HS 578T breast is 109% (inactive) and 139% (inactive); with NCI/ADR-RES ovarian, 104% (inactive).
Regarding `COc1cc2ncnc(Nc3ccc(F)c(Cl)c3)c2cc1OCC(=O)N1CCCCC1`, the growth is 74.6% (inactive) in the test on SR leukemia; 81.9% (inactive) in the test with RPMI-8226 leukemia; 67% (inactive) in the test on OVCAR-5 ovarian; 71.7% (inactive) in the test on OVCAR-4 ovarian; 21.3% (inactive) with SK-OV-3 ovarian; 42.8% (inactive) in the test with IGROV1 ovarian. In addition, the growth with OVCAR-3 ovarian is 73.2% (inactive); in the test on HS 578T breast it was 94.4% (inactive); with NCI/ADR-RES ovarian it was 62.1% (inactive).
With `CCCCCCCCCCCCCCCCCCn1cc(COc2ccc(C=O)cc2)nn1`, the growth with SR leukemia is 85.6% (inactive); in the test on RPMI-8226 leukemia it was 95.3% (inactive); in the test on OVCAR-5 ovarian, 120% (inactive); with OVCAR-4 ovarian, 103% (inactive); in the test with SK-OV-3 ovarian, 91.3% (inactive); in the test with IGROV1 ovarian, 103% (inactive). Besides, the values for the growth with HS 578T breast and with NCI/ADR-RES ovarian were 110% (inactive) and 96.4% (inactive), respectively.
As for `Cc1ccc(-c2nc(SCC(=O)c3ccc(C#N)cc3)[nH]c(=O)c2C#N)cc1`, the growth in the test with SR leukemia was -40.6% (active); with RPMI-8226 leukemia, 123% (inactive); in the test on OVCAR-5 ovarian it was 94.8% (inactive); in the test with OVCAR-4 ovarian it was 94.5% (inactive); with SK-OV-3 ovarian, 82.4% (inactive); in the test on IGROV1 ovarian, 99.9% (inactive). Further, the growth in the test on OVCAR-3 ovarian was 97.9% (inactive); in the test with HS 578T breast it was 113% (inactive); with NCI/ADR-RES ovarian it was 101% (inactive).
